Test [1] has as its target Rap guanine nucleotide exchange factor 3 (Homo sapiens) (UniProt O95398). The experiment in a line: Confirmatory qHTS for antagonist of cAMP-regulated guanine nucleotide exchange factor 3 (EPAC1) (AID 1645880). Further: nearly all actives have a fitted effect of over 55% in size. Further: potency means the concentration at half of the fitted maximal effect. The method, boiled down:
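Released BODIPY-GDP fluoresces less than Rap1-bound BODIPY-GDP; the signal is followed at 480/540 nm at 5-min intervals over 30 min, after 5 min at room temperature. Reactions contain 100 nM EPAC1, 250 nM RAP1B-BODIPY-GDP and 50 uM GDP; results are normalized to ATA and DMSO.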

For test [2] the target is unchanged. Put plainly: Confirmatory qHTS for agonist of cAMP-regulated guanine nucleotide exchange factor 3 (EPAC1) (AID 1645881).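 Further: EPAC1 catalysed release of BODIPY-GDP from Rap1B seen as fluorescence loss; 100% = effect of cAMP agonist control; nearly all actives have a fitted effect of over 75% in size.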
Test [3] concerns the target Rap guanine nucleotide exchange factor 4 (Homo sapiens) (UniProt Q8WZA2). The experiment in a line: Confirmatory qHTS for agonist of cAMP-regulated guanine nucleotide exchange factor 4 (EPAC2) (AID 1645884).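 Further: nucleotide exchange releases bodipy-GDP from Rap1 and this lowers its fluorescence; on the % scale 0 is the no-effect control and ±100 the full control effect; nearly all actives have a fitted effect of over 65% in size.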
For test [4] the target is unchanged. The experiment in a line: Confirmatory qHTS for antagonist of cAMP-regulated guanine nucleotide exchange factor 4 (EPAC2) (AID 1645885). Further: nearly all actives have a fitted effect of over 25% in size. Further: potency means the concentration at half of the fitted maximal effect.

Records with an inconclusive call do not appear. Unmarked numbers belong to inactive results. The source made the active and inactive calls. The call rests on the fitted dose curve; in most records, active means well fitted curve in the direction sought with a large enough effect; inconclusive means small, poorly fitted or top-dose-only effect, or another doubt; inactive means no such curve, though single readings can be large; an effect the other way counts as inactive or inconclusive.

Rap guanine nucleotide exchange factor 4 (Homo sapiens), sequence (Q8WZA2 whole entry, looked up): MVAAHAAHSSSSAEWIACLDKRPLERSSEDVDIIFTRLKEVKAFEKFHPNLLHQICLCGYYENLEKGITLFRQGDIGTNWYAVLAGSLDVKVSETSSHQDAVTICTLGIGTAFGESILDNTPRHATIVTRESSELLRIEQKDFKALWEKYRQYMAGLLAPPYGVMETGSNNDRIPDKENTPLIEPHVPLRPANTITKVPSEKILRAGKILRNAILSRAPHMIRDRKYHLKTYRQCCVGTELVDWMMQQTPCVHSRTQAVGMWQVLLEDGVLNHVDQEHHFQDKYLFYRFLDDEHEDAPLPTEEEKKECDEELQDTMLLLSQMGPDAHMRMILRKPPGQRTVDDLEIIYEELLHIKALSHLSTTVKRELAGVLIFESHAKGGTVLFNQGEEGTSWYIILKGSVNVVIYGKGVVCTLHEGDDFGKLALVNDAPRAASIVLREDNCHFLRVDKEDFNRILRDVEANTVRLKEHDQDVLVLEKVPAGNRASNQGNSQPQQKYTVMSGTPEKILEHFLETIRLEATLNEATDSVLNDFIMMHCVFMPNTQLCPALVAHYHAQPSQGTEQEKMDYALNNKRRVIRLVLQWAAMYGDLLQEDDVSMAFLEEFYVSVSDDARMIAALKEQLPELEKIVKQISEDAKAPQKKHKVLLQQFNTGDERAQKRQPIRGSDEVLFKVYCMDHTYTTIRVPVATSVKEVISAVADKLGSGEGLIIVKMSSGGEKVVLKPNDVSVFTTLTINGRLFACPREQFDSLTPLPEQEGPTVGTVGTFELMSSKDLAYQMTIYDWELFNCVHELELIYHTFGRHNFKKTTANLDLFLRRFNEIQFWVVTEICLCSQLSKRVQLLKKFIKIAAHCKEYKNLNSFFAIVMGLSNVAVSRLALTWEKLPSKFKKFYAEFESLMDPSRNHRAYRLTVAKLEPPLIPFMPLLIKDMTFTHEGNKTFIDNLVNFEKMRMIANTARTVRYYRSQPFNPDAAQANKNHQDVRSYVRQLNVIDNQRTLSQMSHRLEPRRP
Rap guanine nucleotide exchange factor 3 (Homo sapiens), sequence (O95398 whole entry, looked up): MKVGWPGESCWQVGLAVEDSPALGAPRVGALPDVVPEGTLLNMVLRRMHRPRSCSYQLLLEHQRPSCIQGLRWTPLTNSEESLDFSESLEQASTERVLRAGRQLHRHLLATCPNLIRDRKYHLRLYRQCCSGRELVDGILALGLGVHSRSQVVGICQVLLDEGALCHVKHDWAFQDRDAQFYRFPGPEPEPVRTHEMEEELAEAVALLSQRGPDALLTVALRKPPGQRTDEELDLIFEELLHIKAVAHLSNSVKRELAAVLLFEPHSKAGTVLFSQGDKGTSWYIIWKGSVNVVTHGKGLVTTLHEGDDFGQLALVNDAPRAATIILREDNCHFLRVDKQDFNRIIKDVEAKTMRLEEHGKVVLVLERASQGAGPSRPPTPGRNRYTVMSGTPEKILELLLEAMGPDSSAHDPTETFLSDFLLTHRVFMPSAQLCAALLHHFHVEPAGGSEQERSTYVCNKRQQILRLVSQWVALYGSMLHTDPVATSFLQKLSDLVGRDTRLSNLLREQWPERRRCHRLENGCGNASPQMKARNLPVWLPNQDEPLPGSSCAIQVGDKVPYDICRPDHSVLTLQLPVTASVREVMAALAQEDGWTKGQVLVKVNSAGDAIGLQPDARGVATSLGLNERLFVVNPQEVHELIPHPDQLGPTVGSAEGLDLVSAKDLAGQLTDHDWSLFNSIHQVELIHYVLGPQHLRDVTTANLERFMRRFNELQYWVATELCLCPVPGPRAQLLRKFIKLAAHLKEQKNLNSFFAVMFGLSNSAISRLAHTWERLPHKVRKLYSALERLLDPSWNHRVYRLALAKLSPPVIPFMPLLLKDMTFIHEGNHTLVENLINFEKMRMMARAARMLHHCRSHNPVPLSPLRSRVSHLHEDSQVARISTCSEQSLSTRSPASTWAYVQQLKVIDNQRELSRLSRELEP

With `CC1Sc2ccc(C(=O)OCc3ccccc3Cl)cc2NC1=O` (configuration not stated), the Potency result in test [1], in test [2], in test [3] and in test [4] was “inactive” in each case.
As for `COc1ccc(C(C[N+](=O)[O-])c2c(C)cc3ccccn23)c(OC)c1` (configuration not stated), the Potency entry in test [1], in test [2] and in test [4] was “inactive” in each case. Further, in test [3], the activation is 7.09% [at 17.1 µM, percent relative to cAMP agonist control].
As for `Cn1cccc1-c1cc(C(=O)N/N=C/c2ccc(F)cc2)[nH]n1`, the Potency entry in test [1], in test [2] and in test [4] was “inactive” each time. Also, in test [3], the activation was -2.5% [at 17.1 µM, percent relative to cAMP agonist control].
For `CCCCN(C(=O)c1cccc2c(=O)c(C)c(-c3ccccc3)oc12)c1ccccc1`, the Potency result in test [1], in test [2] and in test [4] was “inactive” each time. Further, the activation in test [3] is 8.49% [at 17.1 µM, percent relative to cAMP agonist control].
On to `NC(=O)Nc1ccc(/C=C2\C=Cc3ccccc32)cc1`, for which the Potency result in test [1], in test [2] and in test [3] was “inactive” each time. In test [4], the Potency was 44.1 µM (active).
On to `O=C(NCc1ccc(F)cc1)c1ccc2c(=O)n3c(nc2c1)CCCCC3`, for which the Potency result in test [1], in test [2], in test [3] and in test [4] was “inactive” in each case.
Consider `COCCCn1c(-c2ccccc2)nc2ccccc2c1=O`, for which the Potency entry in test [1], in test [2], in test [3] and in test [4] was “inactive” each time.
In the case of `Fc1ccccc1N1CCN(c2ncnc3onc(-c4ccc(Cl)cc4)c23)CC1`, the Potency entry in test [1], in test [2], in test [3] and in test [4] was “inactive” each time.
`COc1cc(C(=O)N(Cc2cc3ccc(C)cc3nc2N(C)C)C2CC2)cc(OC)c1OC`: the Potency entry in test [1], in test [2] and in test [3] was “inactive” each time. Also, in test [4], the Potency is 17.5 µM (active).
Regarding `COc1ccc(OC)c2c(/C=C/c3c(C)[nH]c4ccccc34)ccnc12`, the Potency entry in test [1], in test [2], in test [3] and in test [4] was “inactive” throughout.
As for `COc1cccc(NC(=O)c2csc3c2CCCC3)c1`, the Potency result in test [1], in test [2] and in test [4] was “inactive” throughout. Moreover, in test [3], the activation was 8.66% [at 17.1 µM, percent relative to cAMP agonist control].
As for `Cc1cc(C)c(OCC(=O)Nc2ccccc2N2CCCCC2)c(C)c1`, the Potency entry in test [1], in test [2], in test [3] and in test [4] was “inactive” each time.
In the case of `Cn1nc(-c2ccccn2)nc2c(=O)n(C)c(=O)nc1-2`, in test [1], the Potency is 1.69 µM (active). Further, the Potency entry in test [2], in test [3] and in test [4] was “inactive” in each case.
On to `CN(C)c1ccc(/C=C/c2ccnc3ccc4ccccc4c23)cc1`, for which the Potency was 49.8 µM (active) in test [1] and 55.5 µM (active) in test [4]. Also, the Potency result in test [2] and in test [3] was “inactive” throughout.
Consider `COc1cc(/C=N/NC(=O)c2ccccc2)ccc1O`, for which the Potency entry in test [1], in test [2], in test [3] and in test [4] was “inactive” in each case.
As to `Cn1c(O)c(N=NC(=O)c2ccccc2O)c2ccccc21`, in test [1], the Potency was 53.6 µM (active). The Potency entry in test [2], in test [3] and in test [4] was “inactive” throughout.
In the case of `CCC1CCCCN1CCCNC(=O)CCC(=O)N1CC(C)Oc2ccccc21` (configuration not stated), the Potency result in test [1], in test [2], in test [3] and in test [4] was “inactive” throughout.
Turning to `CCc1ccccc1NC(=O)CCC(=O)N1CCN(C(C)=O)CC1`, the Potency entry in test [1], in test [2], in test [3] and in test [4] was “inactive” in each case.
For `c1ccc2c(N3CCCCCC3)nc(CN3CCCCC3c3nccs3)nc2c1` (configuration not stated), the Potency result in test [1], in test [2] and in test [3] was “inactive” each time. In addition, the Potency in test [4] was 13.9 µM (active).
In the case of `COc1ccc(N2CCN(C(=O)COC(=O)c3ccc(C)o3)CC2)cc1`, the Potency result in test [1], in test [2] and in test [4] was “inactive” in each case. In addition, the activation in test [3] was 5.39% [at 17.1 µM, percent relative to cAMP agonist control].
In the case of `Cc1ccc(S(=O)(=O)/N=C2\SC(CC(=O)Nc3ccc(F)cc3)C(=O)N2c2ccccc2)cc1` (configuration not stated), the Potency entry in test [1], in test [2] and in test [4] was “inactive” in each case. For the same compound, the activation in test [3] is 3.37% [at 17.1 µM, percent relative to cAMP agonist control].
Regarding `Cc1cccc(C)c1OCC(=O)N(Cc1ccco1)Cc1ccco1`, the Potency result in test [1], in test [2], in test [3] and in test [4] was “inactive” each time.
For `COc1ccccc1CNC(=O)CSc1ccc(-c2cccs2)nn1`, the Potency result in test [1], in test [2], in test [3] and in test [4] was “inactive” throughout.
Consider `CCOC(=O)N1CCC(N2CCOc3ccc(CN4CCC(O)(c5cccnc5)CC4)cc3C2)CC1`, for which the Potency result in test [1], in test [2], in test [3] and in test [4] was “inactive” each time.
On to `COc1ccccc1NC(=O)Nc1nc(CC(=O)Nc2ccc(N(C)C)cc2)cs1`, for which the Potency entry in test [1], in test [2] and in test [4] was “inactive” in each case. Further, the activation in test [3] was 15.9% [at 17.1 µM, percent relative to cAMP agonist control].
`CN(C)c1ccc(/C=C/C=C/c2ccnc3ccccc23)cc1`: the Potency result in test [1], in test [2], in test [3] and in test [4] was “inactive” throughout.
`O=C(O)c1cc(-c2ccc(-c3c(-c4ccc5c(c4)OCO5)noc3-c3ccsc3)cc2)nc2ccccc12`: the Potency in test [1] is 75.7 µM (active); in test [4] it was 37.9 µM (active). Further, the Potency entry in test [2] and in test [3] was “inactive” each time.
For the compound `COc1cccc(OC)c1NC(=O)c1ccc(-c2cc(Cl)ccc2Cl)o1`, the Potency result in test [1], in test [2], in test [3] and in test [4] was “inactive” in each case.
